# Compounds with a hit are over-represented: about 2.3% of the library has one in this group of screens.
# 697 NFkB inh – lowers PMA/ionomycin-induced NF-kB signal in 697 B cells | 697 B-cell NF-kB luciferase reporter, 16 h | inhibition, % at 4 µM | 0.33% of 330,000 active; in the data active = inhibition above about 35%
# Gli-Sufu block – antagonists of Gli-Sufu signaling. inhibition, % at 5 µM. Sufu-KO-LIGHT fibroblasts, Gli luciferase reporter luminescence. 0.74% of 340,000 active;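 active = inhibition above about 55%, limit read from the data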
# EBV LMP1 NFkB – reduces LMP1-driven NF-kappaB luciferase signal | 0.69% of 350,000 active | LMP1-induced NF-kappaB luciferase reporter cells, luminescence | inhibition, % at 12.5 µM | AID 504558; in the data active = inhibition above about 41%
# MITF TRPM1 inh – MITF TRPM1 promoter inhibition in SK-MEL-5 cells | SK-MEL-5 TRPM1 promoter luciferase, 24 h | inhibition, % at 12.5 µM | 0.83% of 330,000 active | AID 488899;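 active = mean inhibition across replicates of 60% or more, whatever share of single replicates reaches that level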
# Jurkat NFkB inh – lowers PMA/ionomycin-induced NF-kB signal in Jurkat cells. AID 435003. PMA/ionomycin-induced NF-kB luciferase reporter, luminescence. 0.53% of 330,000 active. inhibition, % at 4 µM; in the data active = inhibition above about 50%
# Shn3 3UTR inh – reduces Shn3 3'UTR luciferase signal in osteoblasts; inhibition, % at 12.5 µM; 0.52% of 360,000 active; Clone20 osteoblast Shn3 3'UTR firefly luciferase, 24 h;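 active = mean inhibition of at least 75% with every replicate also reaching 75%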
# Jurkat NFkB conf – inhibitors of the PMA/ionomycin-induced NF-kB reporter in Jurkat cells, retest; shares compounds with Jurkat NFkB inh; Jurkat NF-kB luciferase, 16 h; inhibition, % at 4 µM; 27% of 2,700 active; AID 435020;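 active = inhibition reaching about 45% at 4 µM in either replicate, limit read from the data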
# Hits are given with their value; - = inactive; . = not tested or not shown.
SMILES,697 NFkB inh,Gli-Sufu block,EBV LMP1 NFkB,MITF TRPM1 inh,Jurkat NFkB inh,Shn3 3UTR inh,Jurkat NFkB conf
C[C@]12CC[C@H]3[C@@H](CC[C@]4(O)C[C@@H](O)CC[C@]34C=O)[C@@]1(O)CC[C@@H]2C1=CC(=O)OC1,-,-,-,86.5,98.3,-,86.3
COC(=O)C[C@]1(C(=O)OC)CN(C#N)N(c2ccc(Cl)cc2)C12c1ccccc1-c1ccccc12,-,-,89.9,95.9,97.3,97.2,76.5
Cn1ncnc2c(=O)n(C)c(=O)nc1-2,-,94.1,90.4,103.0,55.1,96.6,98.9
C/C=C(\C)C(=O)N[C@@H](c1ccccc1)[C@@H](O)C(=O)O[C@H]1C[C@@]2(O)[C@@H](OC(=O)c3ccccc3)C3[C@](C)(C(=O)[C@H](OC(C)=O)C(=C1C)C2(C)C)[C@H](O)C[C@H]1OC[C@@]31OC(C)=O (some centres undefined),-,-,-,.,72.0,-,72.9
COC(=O)[C@]12OC[C@]34C([C@@H](O)[C@@H]1O)[C@]1(C)CC(=O)C(O)=C(C)[C@@H]1C[C@H]3OC(=O)[C@H](O)[C@@H]24 (some centres undefined),-,-,-,71.2,65.8,-,86.3
CCCCCn1c(=O)c(C(=O)Nc2ccccc2N)c(O)c2ccccc21,-,-,-,-,-,-,.
C[C@]12CCC3C(CCC4=CC(O)CC[C@@]43/C=N/O)C1(O)CCC2C1=CC(=O)OC1 (some centres undefined),-,-,-,85.5,95.3,-,79.2
COc1cccc(NP(=O)(Oc2ccccc2Cl)Oc2ccccc2Cl)c1,-,-,-,-,-,-,.
CC[C@@H]1C=CC=CC[C@H](C)[C@@H](O)[C@@H](C)C(=O)[C@H](C)[C@@H](O)[C@H](C)C(=O)[C@H](C)[C@@H](O)[C@H](C)C=CC(=O)O[C@H]2[C@@H](C)[C@@H](CC1)O[C@@]1(CC[C@@H](C)[C@@H](C[C@H](C)O)O1)[C@@H]2C,-,.,.,.,53.0,.,-
CN1CCN(c2c(C#N)c(C(F)(F)F)nn2C)CC1,-,-,-,-,-,-,.
COc1ccc(-n2nnnc2C(C2CC2)N2CCC(n3c(=O)[nH]c4ccccc43)CC2)cc1 (centres undefined),.,.,.,.,.,-,.
CN(C)C(=O)Oc1ccc2oc(=O)cc(-c3cc4ccccc4o3)c2c1,-,-,-,-,-,-,.
CCOC(=O)C(O)(c1ccc(NC(=O)NC)cc1)C(F)(F)F (centres undefined),-,-,.,.,-,.,.
C[C@H]1O[C@@H](O[C@H]2[C@@H](O)C[C@H](O[C@H]3[C@@H](O)C[C@H](O[C@H]4CC[C@@]5(C)[C@H](CC[C@@H]6[C@@H]5CC[C@]5(C)[C@@H](C7=CC(=O)OC7)CC[C@]65O)C4)O[C@@H]3C)O[C@@H]2C)C[C@H](O)[C@@H]1O,.,-,.,.,.,.,.
CCCCN=C[C@]12CCC(O)CC1(O)CCC1[C@@H]2CC[C@]2(C)[C@H](C3C=CC(=O)O3)CCC12O (some centres undefined),-,-,-,78.5,94.3,-,78.6
O=c1c2ccccc2nc(/C=C/c2ccc([N+](=O)[O-])o2)n1-c1ccc(O)cc1,-,74.8,86.0,94.0,91.1,97.8,66.8
COc1cccc(NP(=O)(Oc2ccccc2)Oc2ccccc2)c1,-,-,-,-,62.3,-,-
Cc1ccccc1-n1c(O)c(/C=C2/C(c3ccccc3)=Nc3ccccc32)c(=O)[nH]c1=O,-,-,-,-,52.9,-,-
COc1ccc2c(c1)/C(=C/c1cnc[nH]1)C(=O)N2,-,-,88.1,-,55.0,-,-
CC/C=C/CC(=O)N[C@@H](c1ccccc1)[C@@H](O)C(=O)O[C@H]1C[C@@]2(O)[C@@H](OC(=O)c3ccccc3)C3[C@](C)(C(=O)[C@H](OC(C)=O)C(=C1C)C2(C)C)[C@@H](O)C[C@H]1OC[C@@]31OC(C)=O (some centres undefined),-,-,-,.,65.9,-,63.0
CC(=O)O[C@@]12CO[C@@H]1C[C@@H](O)[C@@]1(C)C(=O)[C@H](O)C3=C(C)[C@@H](OC(=O)[C@H](O)[C@@H](NC(=O)c4ccccc4)c4ccccc4)C[C@@](O)([C@@H](OC(=O)c4ccccc4)C12)C3(C)C (some centres undefined),-,-,-,.,64.8,-,64.9
COc1ccc(CCn2c(O)c(C=NCCN3CCCCC3)c(=O)[nH]c2=O)cc1OC,-,-,-,-,-,-,.
CC(=O)C1=C(C)OC(N)=C(C(=O)OC(C)C)C12C(=O)Nc1ccccc12 (centres undefined),-,-,-,-,-,-,.
O=C(CCC(=O)N1CC2C[C@@H](C1)Cn1c2cccc1=O)NCCc1ccccc1,-,-,-,-,-,-,.
COc1ccccc1-n1c(/C=C/c2ccc(O)cc2)nc2ccccc2c1=O,-,-,-,-,-,-,-
SMILES,697 NFkB inh,Gli-Sufu block,EBV LMP1 NFkB,MITF TRPM1 inh,Jurkat NFkB inh,Shn3 3UTR inh,Jurkat NFkB conf
CCC(C)C(=O)N[C@@H](c1ccccc1)[C@@H](O)C(=O)O[C@H]1C[C@@]2(O)[C@@H](OC(=O)c3ccccc3)C3[C@](C)(C(=O)[C@H](OC(C)=O)C(=C1C)C2(C)C)[C@@H](O)C[C@H]1OC[C@@]31OC(C)=O (some centres undefined),-,-,-,.,71.7,-,68.0
C[C@]12CCC(=O)C=C1CCC1C2CC[C@@]2(C)C1CC[C@@]2(O)CC#N (some centres undefined),-,-,-,-,-,-,.
O=C(NC1(C(F)(F)F)Oc2ccc(Cl)cc2O1)N1CCC2(CC1)OCCO2 (centres undefined),-,-,-,-,-,-,.
CC(=O)Nc1ccccc1C(=O)OCC(=O)c1ccc2c(c1)OCCO2,-,-,-,-,-,-,.
C=C(C)[C@@]12OC3(c4ccccc4)O[C@@H]1C1[C@@H]4O[C@]4(CO)[C@@H](O)[C@]4(O)C(=O)C(C)=C[C@H]4[C@@]1(O3)[C@H](C)[C@H]2OC(=O)/C=C/C=C/c1ccccc1 (some centres undefined),-,-,-,-,81.4,-,-
CO[C@@H]1C=CC23c4cc5c(cc4CO[C@]2(O)CN(C)[C@H]3C1)OCO5 (some centres undefined),-,-,-,-,-,-,.
CC(C(=O)c1c[nH]c2ccccc12)N1CCOCC1 (centres undefined),-,-,-,-,-,-,.
Cc1ccnc(-n2c(-c3ccccc3)nc3ccccc3c2=O)c1,-,-,-,-,-,-,.
O=c1c2ccccc2nc(/C=C/c2ccc(O)cc2)n1-c1ccccc1O,-,-,-,-,-,-,.

# Compound activity from PubChem.
